Screens as filed in PubChem.
CtBP-E1A blk: inhibitors of CtBP/E1A interaction | 340,000 compounds, 0.49% hits | activity change, % (concentration not given with the values) | AID 651724 | AlphaScreen GST-E1A/His-CtBP binding, 1536-well; active compounds read low; in the data active = activity change below about -65%; inconclusive = mostly about -30% to -63%; note: % is set by controls: 0 for no effect and ±100 for the full control effect
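GST-E1A and His-tagged CtBP (125 nM each as 5X stock) were preincubated with pin-transferred compound for 2 h at 37 °C in the dark, then glutathione donor and nickel acceptor beads were added for 1 h before AlphaScreen reading.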
BAZ2B block: BAZ2B (human) inhibition; Q9UIF8; AlphaScreen BAZ2B-H3K14Ac peptide displacement; Potency, µM (series often up to 114 µM), inactives show at the top dose activity change, negative = inhibition, usual class: inhibitors; 360,000 compounds, 4.4% hits; note: potency is the fitted concentration of half-maximal effect; % is set by controls: 0 for no effect and ±100 for the full control effect; nearly all actives have a fitted effect of over 60% in size
Target sequence (Q9UIF8 whole entry, looked up): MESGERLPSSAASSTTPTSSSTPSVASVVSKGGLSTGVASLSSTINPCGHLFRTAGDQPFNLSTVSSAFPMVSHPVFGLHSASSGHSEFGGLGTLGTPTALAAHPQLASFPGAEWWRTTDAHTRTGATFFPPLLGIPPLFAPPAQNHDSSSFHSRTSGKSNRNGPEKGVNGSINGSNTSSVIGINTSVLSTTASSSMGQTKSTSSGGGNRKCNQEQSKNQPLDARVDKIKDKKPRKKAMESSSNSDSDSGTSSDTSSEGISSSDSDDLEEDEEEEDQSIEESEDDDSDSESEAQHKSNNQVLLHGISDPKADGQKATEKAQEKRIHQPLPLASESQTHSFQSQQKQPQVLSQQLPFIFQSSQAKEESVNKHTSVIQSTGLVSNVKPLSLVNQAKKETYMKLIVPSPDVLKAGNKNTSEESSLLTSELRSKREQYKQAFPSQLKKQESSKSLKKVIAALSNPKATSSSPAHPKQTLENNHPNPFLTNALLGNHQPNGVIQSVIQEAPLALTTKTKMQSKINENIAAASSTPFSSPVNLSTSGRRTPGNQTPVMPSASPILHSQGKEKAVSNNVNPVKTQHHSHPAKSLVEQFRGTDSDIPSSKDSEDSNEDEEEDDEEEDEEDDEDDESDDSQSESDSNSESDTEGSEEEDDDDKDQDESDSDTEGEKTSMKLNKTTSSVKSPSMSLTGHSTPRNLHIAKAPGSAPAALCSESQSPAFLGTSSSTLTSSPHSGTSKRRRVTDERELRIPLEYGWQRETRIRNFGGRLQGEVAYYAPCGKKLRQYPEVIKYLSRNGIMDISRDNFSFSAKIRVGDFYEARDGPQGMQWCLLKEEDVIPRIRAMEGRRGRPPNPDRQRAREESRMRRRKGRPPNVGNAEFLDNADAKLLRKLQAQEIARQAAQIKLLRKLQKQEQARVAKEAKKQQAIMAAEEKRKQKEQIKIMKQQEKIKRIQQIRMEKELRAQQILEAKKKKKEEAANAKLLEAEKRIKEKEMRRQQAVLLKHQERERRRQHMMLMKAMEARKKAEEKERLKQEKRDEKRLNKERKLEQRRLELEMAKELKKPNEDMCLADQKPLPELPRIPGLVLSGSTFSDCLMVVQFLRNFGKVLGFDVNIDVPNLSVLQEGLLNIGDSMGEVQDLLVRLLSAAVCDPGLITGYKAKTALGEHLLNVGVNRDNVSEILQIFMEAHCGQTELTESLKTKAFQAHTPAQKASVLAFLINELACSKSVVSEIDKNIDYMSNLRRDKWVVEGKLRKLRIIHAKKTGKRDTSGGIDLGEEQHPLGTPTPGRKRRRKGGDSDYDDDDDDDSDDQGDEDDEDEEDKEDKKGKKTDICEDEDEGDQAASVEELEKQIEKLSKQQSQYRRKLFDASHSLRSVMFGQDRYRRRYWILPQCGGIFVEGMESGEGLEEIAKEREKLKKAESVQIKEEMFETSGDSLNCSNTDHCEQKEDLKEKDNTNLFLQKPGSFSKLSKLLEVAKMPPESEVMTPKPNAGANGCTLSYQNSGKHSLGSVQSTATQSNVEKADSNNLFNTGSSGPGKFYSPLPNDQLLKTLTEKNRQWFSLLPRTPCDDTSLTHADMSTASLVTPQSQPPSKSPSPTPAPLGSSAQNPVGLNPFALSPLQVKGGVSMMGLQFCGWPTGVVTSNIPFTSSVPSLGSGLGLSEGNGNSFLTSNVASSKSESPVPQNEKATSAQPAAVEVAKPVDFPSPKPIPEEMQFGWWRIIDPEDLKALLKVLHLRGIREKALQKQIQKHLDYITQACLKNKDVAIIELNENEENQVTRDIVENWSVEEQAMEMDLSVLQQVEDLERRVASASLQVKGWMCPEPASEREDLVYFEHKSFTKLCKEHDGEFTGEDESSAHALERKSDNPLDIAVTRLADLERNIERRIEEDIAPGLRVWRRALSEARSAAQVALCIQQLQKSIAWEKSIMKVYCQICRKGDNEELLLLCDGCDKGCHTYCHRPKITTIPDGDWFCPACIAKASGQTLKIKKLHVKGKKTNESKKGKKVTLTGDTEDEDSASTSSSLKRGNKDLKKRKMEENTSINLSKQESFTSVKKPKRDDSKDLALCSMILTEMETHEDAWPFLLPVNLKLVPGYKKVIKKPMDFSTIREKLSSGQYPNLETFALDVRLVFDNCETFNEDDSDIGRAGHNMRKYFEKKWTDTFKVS
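AlphaScreen displacement of biotin-H3(5-23)K14Ac peptide (50 nM final) from BAZ2B (50 nM final) in PBS pH 7.4, 0.01% Tween-20; complex preformed 30 min RT, then compounds (top 110 uM) 30 min RT, beads 20 min dark.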
JMJD2A Tudor inh: blocks the human JMJD2A Tudor domain | O75164 | AlphaScreen JMJD2A-Tudor / H3K4me3 peptide binding | Potency, µM (series often up to 114 µM), for the others: top-dose activity change, negative = inhibition, usual class: inhibitors | 390,000 compounds, 4.4% hits; note: potency is the fitted concentration of half-maximal effect; % is set by controls: 0 for no effect and ±100 for the full control effect; nearly all actives have a fitted effect of over 50% in size
Six1-Eya2 blk: inhibitors of human Six1/Eya2 interaction | activity change, % (concentration not given with the values) | AlphaScreen GST-Six1/His-Eya2 binding, biochemical; active compounds read low | Q15475+O00167 | 360,000 compounds, 0.56% hits | AID 651725; in the data active = activity change below about -65%; inconclusive = mostly about -30% to -63%; note: % is set by controls: 0 for no effect and ±100 for the full control effect
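AlphaScreen with GST-Six1 and His-Eya2 (5X mix: 250 nM and 500 nM), glutathione donor and nickel acceptor beads; buffer 50 mM Tris pH 8.0, 300 mM NaCl, 1 mM TCEP; 1 h at 37 C in the dark.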
HP1b chromo inh: blocks HP1-beta chromodomain binding to methylated histone tails; 390,000 compounds, 0.56% hits; Potency, µM (titrated, usually from 114 µM), without a hit: at the highest dose activity change, negative = inhibition, most hits filed as inhibitors; AID 540317; AlphaScreen HP1-beta / biotin-H3K9me3 peptide binding; P83916; note: potency is the fitted concentration of half-maximal effect; nearly all actives have a fitted effect of over 70% in size
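Compound inhibition of the preformed complex between 50 nM HP1-beta and 50 nM biotinylated H3K9me3 peptide was read by AlphaScreen. Buffer was PBS pH 7.4 with 0.01% Tween-20. Incubations ran 30 min at room temperature, with 10 ug/mL donor/acceptor beads.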
G9a inh: blocks human histone lysine methyltransferase G9a; Q96KQ7; G9a H3K9 monomethylation, AlphaScreen, 2 h; Potency, µM (titrated, usually from 102 µM), inactives show top-dose activity, negative = inhibition, actives largely listed as inhibitors; 350,000 compounds, 8.8% hits; note: potency is the fitted concentration of half-maximal effect; % is set by controls: 0 for no effect and ±100 for the full control effect; nearly all actives have a fitted effect of over 75% in size
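G9a (20 nM) preincubated 15 min RT with compounds, then 500 nM biotinylated H3K9 peptide and 20 uM SAM added; 2 h RT reaction. Monomethyl-H3K9 product detected by AlphaScreen with anti-H3K9me1 antibody, streptavidin donor and anti-rabbit IgG acceptor beads.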
* hit, by the source's call; ? = inconclusive; / = no result given; ! = not confirmed by another sample; [ ] = dose if it differs, or a comment. In the library only some 10% were active in any assay of this set; here they are far more common. Unless noted, calls come from the whole dose curve; as a rule, active = well fitted inhibition curve with a large enough effect; inconclusive = small, poorly fitted or top-dose-only effect; inactive = no such curve, though single readings can be large or run the other way.

SMILES | CtBP-E1A blk | BAZ2B block | JMJD2A Tudor inh | Six1-Eya2 blk | HP1b chromo inh | G9a inh
CCN(CC)CCN1C(=O)C(=O)/C(=C(/O)c2ccc(C)cc2)C1c1cccnc1 (centres undefined) | / | -39% | -7% | 5 | 57% | /
CCC(=O)N1CCc2cc(CNC(=O)Nc3cc(C)ccc3C)ccc21 | / | -6% | -8% | / | 22%[57 µM] | -17%[59 µM]
CCCSc1nc(-c2ccc(OC)cc2)cc(-c2ccccc2OC)c1C#N | / | 22% | 22% | / | -39% | 1.8µM*
Cc1cc(-c2nc3ncccc3o2)ccc1NC(=O)c1ccc(Cl)cc1 | / | -4% | -7% | / | 35% | 0%[59 µM]
COc1cc(N(C(C)=O)c2ccc(O)c(C(=O)O)c2)c2ncccc2c1 | -9 | / | / | ? | / | /
CC(=O)c1nn(-c2ccc(OC(F)(F)F)cc2)nc1Nc1ccc(Cl)cc1 | / | 3% | -10% | / | 20% | -3%[59 µM]
CCOCCCn1c(=N)c(C(=O)NC2CCCCC2)cc2c(=O)n3ccccc3nc21 | / | 4% | -16% | / | 4% | -32%[59 µM]
CCOC(=O)N1CCC(NC2CCCCCCC2)CC1 | 9 | 29% | 7% | 2 | 26% | -43%[59 µM]
COc1ccccc1-c1sc2ccccc2c1-c1ccc(OCCN2CCOCC2)cc1 | -26 | / | 50µM* | ? | -18% | /
O=C(Nc1ccc(N2CCCC2)cc1)c1ccc2ccccc2c1 | -3 | 1% | -10% | -4 | 11% | 6.3µM*
COc1ccc(C(c2nnnn2C2CCCCC2)N2CCN(c3ccc(OC)cc3)CC2)cc1 (centres undefined) | ? | 40µM* | ? | ? | ? | ?
Cc1oc(-c2cc(F)ccc2F)nc1CN1CCN(c2cnccn2)CC1 | 5 | 71µM* | -20% | -4 | 26% | /
COC(=O)c1nc(NC2=NCCCCC2)n[nH]1 | 1 | 1% | 79µM* | 1 | -15% | ?
COc1ccccc1N1CCN(CC(O)COc2c(OC)cccc2OC)CC1 (centres undefined) | 0 | -35% | -18% | -7 | 18% | 14µM*
C=C1c2cccc(C(F)(F)F)c2O[C@H](C(=O)OCC)C1OC (mixture of isomers) | / | / | / | / | / | 34%
S=c1[nH]nc(C2CCCCC2)n1/N=C/C(Cl)=C\c1ccccc1 | 19 | -3% | ? | 2 | -9% | 25µM*
O=C(CSc1ccc([N+](=O)[O-])cc1)Nc1ccccc1N1CCOCC1 | -14 | / | -34% | -16 | 1% | /
CC(=O)/C=N/Nc1ccccc1 | -2 | ? | -16% | -2 | 6% | /
COc1ccc(/C=C/C(=O)Oc2cc(C)[nH]c(=O)c2[N+](=O)[O-])cc1OC | -10 | 4% | 32µM* | 3 | 13% | -33%
COc1ccc(N2CCN(C(=O)COC(=O)Cc3ccc(F)cc3)CC2)cc1 | -20 | -38% | -28% | -2 | 12% | 45µM*
Cc1cc(C)c2nc(NC(=O)CN3C(=O)NC4(CCCC4)C3=O)sc2c1 | -3 | -1% | -19% | -5 | 25% | ?
O=[N+]([O-])c1ccc(Nc2ccc(F)cc2)nc1 | 11 | -29% | -19% | 14 | 22% | -5%[59 µM]
CCN(c1cccc(C)c1)S(=O)(=O)c1cc2c3c(c1)CCC(=O)N3CCC2 | -6 | -30% | -14% | 3 | 7% | -29%
CC1=C(C(=O)N(C(C)C)C(C)C)CC(CC(=O)NC2CCCC2)C(=O)N1Cc1ccccc1 (centres undefined) | -25 | / | / | 2 | / | /
Cc1ccccc1N(Cc1cc(=O)[nH]c2ccccc12)C(=O)C(C)C | 2 | -1% | -17% | 0 | -4% | 79µM*
SMILES | CtBP-E1A blk | BAZ2B block | JMJD2A Tudor inh | Six1-Eya2 blk | HP1b chromo inh | G9a inh
CC1CCN(c2oc(Cc3cccc4ccccc34)nc2C#N)CC1 | ? | ? | ? | ? | ? | 8.9µM*
COc1ccc2[nH]c(=O)c(CNc3ccccc3)cc2c1 | -11 | 0% | -28% | -2 | 14% | 35µM*
Cc1ccc2c(=O)cc(C(=O)Nc3sc4c(c3C(=O)NCc3ccccc3)CCCC4)oc2c1C | / | -10% | -21% | / | 25% | -3%[59 µM]
O=C(c1ccccc1O)N(Cc1cccs1)Cc1cccs1 | / | / | -22% | / | / | /
O=C(NC(c1ccc(Cl)cc1)c1cc(Cl)c2cccnc2c1O)c1cccnc1 (centres undefined) | -4 | 3% | -21% | -17 | 32% | 11%[59 µM]
CC(C)(C)OC(=O)N1CCC[C@H]1c1nnc(SCc2ccccc2)o1 | -2 | -8% | 7% | -1 | -5% | ?
Cc1cc(OC(=O)c2ccccc2Cl)c([N+](=O)[O-])c(=O)[nH]1 | 0 | ? | -17% | -10 | 36% | -17%
CCOc1ccc(NC(=O)C2CCCN(S(=O)(=O)c3ccc4[nH]c(=O)ccc4c3)C2)cc1 (centres undefined) | 2 | -24% | 50µM*! | 2 | 6% | -8%[59 µM]
CCn1c(SCc2nc3sc(C(=O)O)c(C)c3c(=O)[nH]2)nnc1-c1ccc(Cl)cc1 | 3 | 56µM* | -3% | -19 | 42% | ?
O=C(CSc1nc(=O)n(CCN2CCOCC2)c2c1CCC2)Nc1ccccc1 | / | -3% | -10% | / | 8% | 6%[59 µM]
Cc1ccnc(SCc2cc(=O)c(OC(=O)c3cccs3)co2)n1 | 5 | 6% | -14% | 2 | 32% | -2%
COC(=O)c1c(-c2cccs2)csc1NC(=O)c1cc(OC)cc(OC)c1 | / | -35% | -5% | / | 0% | 2.8µM*
COc1cc(C(CC(=O)NCc2ccccc2Cl)N2Cc3ccccc3C2=O)cc(OC)c1OC (centres undefined) | / | -12% | -13% | / | 32% | -10%[59 µM]
CC(C)C[C@H]1COc2cccc(N(C)CCO)c2S(=O)(=O)N1 | 1 | / | / | 4 | / | /
O=S(=O)(NCC(c1ccc2c(c1)OCO2)N1CCOCC1)c1ccc(Br)cc1 (centres undefined) | 7 | 0% | -6% | -3 | 29% | -13%
COc1ccc(OC)c(C2=NS(=O)(=O)N(C)C(C(=O)Nc3cccc(C(C)=O)c3)=C2)c1 | -11 | ? | 16µM* | -8 | -11% | 45µM*
CCOc1ccccc1/C=C\c1nc(O)c([N+](=O)[O-])c(=O)[nH]1 | 8 | -17% | 13% | 2 | 22% | -10%
C=CCn1c(C(C)NC(=O)c2ccc(C)cc2)n[nH]c1=S (centres undefined) | -11 | 3% | 8.9µM* | 1 | 24% | 40µM*
COc1cc(/C=C2\N=C3CCCCCN3C2=O)ccc1O | 49 | -24% | -18% | 12 | 39% | ?
